Measured values from PubChem BioAssay (NCI).
About 83,000 compounds went through this panel and 20% of them were active in at least one assay; those are over-represented in the sample as a whole.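 Treatment: one concentration, 48 hours, 96-well format. Scoring: percent growth, with anything below 10 considered active.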 Values without a mark were called inactive. The source made the active and inactive calls.

system: NCI-H226 lung; test: NCI-60 one-dose screen, 48 h (100 = growth as untreated, 0 = no growth, -100 = all killed); settings: 10 µM unless noted
Method: Growth inhibition of the NCI-H226 human Non-Small Cell Lung tumor cell line is measured as a screen for anti-cancer activity. Cells are grown in 96 well plates and exposed to the test compound for 48 hours. Compounds are tested at a single concentration, which is 10^-5 M for most compounds. The reported endpoint is percent growth (GI% or GIPRCNT), where numbers from 0 - 100% represent growth inhibition, and numbers from -100% - 0 represent cell death. For example, a value of 40 represents 60% growth inhibition. A value of 0 means no net growth occurred over the course of the experiment. A value of -40 indicates 40% of cells at the beginning of the experiment died by the end of the experiment. A value of -100 means all cells are dead at the end of the experiment.
NCI-60 Human Tumor Cell Lines Screen was performed using the standard one-dose NCI protocol, which is described in more detail at https://dtp.cancer.gov/discovery_development/nci-60/default.htm.
Compounds with GIPRCNT values below 10 were considered active. Activity score was based on GIPRCNT using the following formula: […]
Score is 0 for GIPRCNT values of 100 or above, 50 for GIPRCNT values of 0, and 100 for GIPRCNT values of -100.

SMILES	growth
O=Nc1c(-c2c(O)[nH]c3ccc([N+](=O)[O-])cc23)[nH]c2ccc(O)cc12	-4.7% (active)
O=c1oc2cc(OS(=O)(=O)c3ccc(F)cc3)ccc2c2c1CCCCC2	55.1%
O=C(Nc1cc(C(F)(F)F)cc(C(F)(F)F)c1)Nc1ccc(OCc2nnc(-c3ccc(Cl)cc3)o2)c(F)c1	6.03% (active)
COc1ccc(/C=C/C(=O)OCC(=O)NNC(=O)c2ccccc2)cc1OC	103%
O=C(CNC(=O)c1cccc2ccccc12)Nc1ccccc1Oc1ccccc1	49.2%
CC(=O)/C=C/c1cc2cc(Cl)ccc2[nH]c1=O	85.1%
CCC1CCc2nc3sc(C(=O)Nc4ccccc4C)c(N)c3cc2C1 (stereo not given)	62.7%
COc1ccc(/C=C/C(=O)c2ccc(B(O)O)cc2)cc1O	92.5%
COc1cc2nc(N3CCC[C@@H](NC4=CC(=O)c5ccccc5C4=O)C3)nc(N)c2cc1OC	113%
O=C(O)Cc1ccc2c(c1)Cc1cccnc1O2	91.7%
Cc1nc(Nc2cccnc2)sc1C(=O)/C=C/c1ccc(Cl)cc1	62.5%
C=C1C(=O)O[C@H]2[C@H]1CC/C(COC(=O)NCc1ccc(OC)cc1)=C\CC[C@@]1(C)O[C@@H]21	64.5%
Nc1c(C(=O)c2ccc(F)cc2)sc2nc3c(cc12)CCCC3	85.4%
Cc1ccc(S(=O)(=O)OC2COCOC2C(OS(=O)(=O)c2ccc(C)cc2)C2OCOCC2OS(=O)(=O)c2ccc(C)cc2)cc1 (stereo not given)	95.2%
O=S(=O)(NCCCNc1cc(-c2cn(-c3ccccc3)nc2-c2cccc(O)c2)ccn1)c1ccc(Cl)cc1	24.8%
O=C(/C=C/c1ccccc1)n1c(-c2ccc(Cl)cc2)nc2ccccc21	-55.3% (active)
CC1(C)OC2COC3(C(=O)O)OC(C)(C)OC3C2O1 (stereo not given)	99.9%
CC(C)CCN(CCCNc1c2c(nc3ccccc13)CCCC2)CCC(C)C	102%
COc1ccc(C(=O)/C=C/c2ccc(/C=C/c3cc(OC)c(OC)c(OC)c3)cc2)cc1	72.4%
Nc1c(C(=O)Nc2cccc(C(F)(F)F)c2)sc2nc3c(cc12)CCCCCC3	5.69% (active)

SMILES	growth
Cc1ccc2nc(-c3c(N)n[nH]c3CCCO)[nH]c(=O)c2c1	97.5%
COc1ccc(C2CC(=O)Nc3c2c(C)nn3-c2nc3ccccc3[nH]2)cc1OC (stereo not given)	58.7%
O=C(Nc1ccc(Br)c(Cl)c1)c1cc(F)ccc1O	-23.8% (active)
O=C(CCl)NCCNc1nccc(Nc2ccc(S(=O)(=O)Nc3ccccn3)cc2)n1	48%
COc1cc(-c2nc(-c3nc4ccccc4[nH]3)cc3c2[nH]c2ccccc23)cc(OC)c1OC	72.6%
CCOC(=O)/C=C\C(=O)NC(N)=O	96.9%
O=C(Nc1ccc(I)cc1)c1cc([N+](=O)[O-])ccc1O	45.9%
CN(C)c1nc(N)c(N=O)c(N)n1	112%
COc1ccc([N+](=O)[O-])c(/C=C/C(=O)c2ccccn2)c1	84.2%
COc1ccc(/C=C/C(=O)c2ccc(NC(=O)CN3CCN(c4cc5c(cc4F)c(=O)c(C(=O)O)cn5C4CC4)CC3)cc2)cc1	94.8%
O=C1CCCCN1CCCCC#Cc1ccccc1C#Cc1ccc([N+](=O)[O-])cc1	57.1%
c1ccn2nnnc2c1	111%
CCCCOc1nc2c(C)cccc2cc1C1CNC(=O)c2ccccc2N1 (stereo not given)	89%
O=C(NCCCN1CCN(CCCNC(=O)C2CCCCC2)CC1)C1CCCCC1	105%
COc1cc(NS(C)(=O)=O)ccc1Nc1c2ccc([N+](=O)[O-])cc2nc2c(C)cccc12	-23.6% (active)
CC/C=C\C/C=C\C[C@H](O)C/C=C1/C(=O)C=C[C@H]1C/C=C\CCC(=O)OC	69.9% [8.25 µM]
C=C1C(=O)O[C@H]2[C@H]1CC/C(COC(=O)NCc1cc(OC)c(OC)c(OC)c1)=C\CC[C@@]1(C)O[C@@H]21	76.2%
COc1cc(NC(=O)CCl)ccc(=O)c1	122%
Cc1cc(C)c(S(=O)(=O)N2CCN(c3cc4c(cc3F)c(=O)c(C(=O)O)cn4C3CC3)CC2)c(C)c1	71.8%
CCN(CC)CCCNc1nc(C)cc(Nc2ccc3nc(C)cc(N)c3c2)n1	104%
